# Laboratory results reported in ChEMBL document CHEMBL3988442, “University of Dundee, Small-Polar-MMV Screening Library” (2021).
# Among all 48,000 compounds or so, about 13,000 (27%) showed an effect of 50% or more. The list shows a part of the results.
# Tested on: Wolbachia pipientis
# Assay: Anti-Wolbachia Cell-Based Screen
# Assay type: functional
# Parameters: scale not given: in the data most compounds retested in dose-response had high values
# Details: 5 µM
row,SMILES,Percent Effect [%]
1,CC(C)CN1CCC(c2nc3c([nH]2)CC(C)(C)CNC3=O)C1 (stereo not drawn),-15.84
2,Cc1nccc(CNC(=O)NCC(C)Oc2ccccc2F)n1 (stereo not drawn),-7.985
3,CCN(Cc1ccc2c(c1)OCO2)C(=O)c1ccc(=O)n(C)c1,-0.5548
4,CC(Cc1ccccc1F)NC(=O)CCc1nc(-c2nnc[nH]2)no1 (stereo not drawn),5.01
5,CCn1c(C)nnc1CN(C)C1CCN(CCCSC)C1 (stereo not drawn),119.6
6,CNC(=O)CC1COCCN1C(=O)C1(c2ccc(Cl)cc2)CCC1 (stereo not drawn),-7.784
7,CN1CCN(Cc2cccnc2)C(=O)C12CCN(C1CCOC1)CC2.O=C(O)C(F)(F)F.O=C(O)C(F)(F)F.O=C(O)C(F)(F)F (stereo not drawn),20.83
8,Cc1cc(C)nc(Nc2cncc(C3CCCN(S(C)(=O)=O)C3)n2)n1 (stereo not drawn),101.3
9,COc1cc(C)ccc1OCc1nc(C(=O)N2CCCNC(=O)C2)co1,5.427
10,COCc1nnc(-c2cccc(C(=O)N(C(C)C)C3CCC3)c2)o1,24.51
11,COc1ccc(Cl)cc1CN1CC(n2cccn2)C1,-1.811
12,CCc1nnsc1C(=O)N1CCCN(Cc2cnn(CC)c2)CC1,-1.096
13,Cc1cc(C(F)(F)F)nc(C2COCCN2S(C)(=O)=O)n1 (stereo not drawn),108.9
14,CC(C)c1nn(C)c(N(C)C)c1CNC1CCN(CC2CC2)CC1,-26.39
15,CN(Cc1ccccc1F)C(=O)c1ccoc1,5.435
16,CN(C)S(=O)(=O)Nc1ccc(Oc2ccc3c(c2)OCO3)cc1,102.4
17,Cc1cc(C(=O)NC2CCCCNC2=O)c(=O)[nH]c1C (stereo not drawn),-5.405
18,Cc1cnc2n(c1=O)CC(C(=O)NC1CC1)CS2 (stereo not drawn),-10.47
19,Cc1nc(C2CCCNC2)cc(N(C)CCc2cn[nH]c2)n1 (stereo not drawn),4.214
20,CC(C)OCc1cccc(NC(=O)N(C)Cc2ncnn2C)c1,-5.342
21,CC(C)C(=O)N1CCC(c2nc(O)cc(-c3ccncc3)n2)CC1,-8.577
22,Cc1csc(C2(NCc3ccc(OCC(F)F)cc3)CCCC2)n1,-12.46
23,O=C(c1ccccn1)N1CCC(c2nccn2Cc2ccncc2)CC1,7.014
24,O=C(c1ccoc1)N1Cc2cnn(CC3CC3)c2C(COCC2CC2)C1 (stereo not drawn),83.82
25,CC(C)N1CCC(Cc2cncc(-c3cccc(C(=O)O)c3)n2)CC1,108.9

row,SMILES,Percent Effect [%]
1,Cn1cc(-c2nc(CN3CCOC(Cn4cccn4)C3)cs2)cn1 (stereo not drawn),14.65
2,Cc1cc(C)c2c(c1)C(NC(=O)CSCC(N)=O)CCO2 (stereo not drawn),-11.46
3,CCN(CC1CCOC1)C(=O)Nc1ccc(-n2cncn2)nc1 (stereo not drawn),-5.162
4,CC(=O)NC1CCN(C(=O)c2cnc(COc3ccccc3)nc2O)C1 (stereo not drawn),1.868
5,Cc1ccc2nc(CN3CCN(C4CCCCC4)C(=O)C3)cc(O)c2c1,-5.19
6,CCc1nc(C2CCCN2CCCS(=O)(=O)c2ccccc2)no1 (stereo not drawn),0.9329
7,O=C(O)C(F)(F)F.c1ncn(Cc2cn3c(n2)CN(CC2CCCCC2)CC3)n1,-9.983
8,COC(=O)C1CCN(C(=O)c2ccc(NS(C)(=O)=O)c(C)c2)CC1,-4.777
9,Cn1ncc2c1C(COCC1CC1)CN(Cc1ccco1)C2 (stereo not drawn),-0.8913
10,COCCN1CCCn2cnc(CNC(=O)N(C)C)c2C1.O=C(O)C(F)(F)F.O=C(O)C(F)(F)F,-21.14
11,O=C(NC1CCC1)[C@H]1C[C@@H]2CN(S(=O)(=O)c3ccccc3)C[C@H]1O2,5.233
12,O=C(Nc1ccc(OC(F)F)cc1)N1CCC(c2nnc[nH]2)CC1,-4.065
13,CC(C)C(=O)N1CCN(C(=O)c2cscn2)[C@H]2CS(=O)(=O)C[C@H]21,2.64
14,CN(C)C[C@H]1C[C@@H]2CN(C(=O)c3ccco3)C[C@@H]2O1,-6.391
15,CCOc1ccccc1N(C)Cc1nccn1C,-5.564
16,CCNC(=O)COc1ccc(C(=O)NC(C)CCc2ccco2)cc1 (stereo not drawn),6.867
17,CNc1cccc(CC2COCCN(C(=O)c3cnn(C)c3)C2)n1 (stereo not drawn),151.8
18,CN(CC1CCCCO1)c1nc2c(cc1C(N)=O)CCC2 (stereo not drawn),-5.698
19,Cc1ccccc1C(=O)N1CCCn2cnc(CN3CCCC3=O)c2C1,104.2
20,CC(C)C(=O)NS(=O)(=O)c1ccc(C#N)cc1C(F)(F)F,109
21,CCc1ncc(C(=O)N2CCn3c(CC)nnc3C2)s1,-2.408
22,Cn1ccc(C(=O)N2CCCC(c3cc4cccnc4c(O)n3)C2)n1 (stereo not drawn),126.9
23,Cc1ccc2c(c1)C1(CC2)CCN(c2nncs2)CC1,-2.782
24,CS(=O)(=O)N1C[C@@H]2CC[C@H](C1)N(CCC(=O)NCc1ccccc1F)C2,-8.664
25,Cc1csc(C(=O)N2CCCC(c3[nH]ncc3S(C)(=O)=O)C2)c1 (stereo not drawn),97.17

row,SMILES,Percent Effect [%]
1,Cn1cc(C(=O)CC2CCCN2C(=O)c2ccc3[nH]ncc3c2)cn1 (stereo not drawn),-6.365
2,CCC(C)n1cnc(S(=O)(=O)N(C)C)c1 (stereo not drawn),-2.659
3,Cc1nc(CN2CCCC3(CCN(c4cnn(C)c4)C3=O)C2)cs1.O=C(O)C(F)(F)F (stereo not drawn),93.19
4,CCCN1CCN(C(=O)c2cc3ccccc3cn2)[C@H]2CS(=O)(=O)C[C@H]21,0.5207
5,CN(CCNC(=O)Nc1ccn(C)n1)Cc1ccc(F)cc1,87.45
6,CCOCCN1CCN(Cc2nnc(-c3ccco3)o2)CC1,1.125
7,COc1ccc(F)c(CN2CCCC(c3cc(O)nc(C)n3)C2)c1 (stereo not drawn),108.4
8,O=C1CCCCCN1CCc1nc(-c2cccnn2)no1,101.6
9,COc1ccc(C)cc1CSCCn1nc2ccccn2c1=O,4.389
10,Cc1ccc(CN(CCCN(C)C)Cc2cnc(N(C)C)nc2)o1.O=C(O)CC(O)(CC(=O)O)C(=O)O,115.6
11,O=C(NCC1CCCO1)c1nc2c(s1)CCCN2Cc1ccccc1 (stereo not drawn),98.1
12,COc1ccccc1C(=O)N1CC(=O)N(CC(C)C)CC(O)C1 (stereo not drawn),116.8
13,CN(C)c1cc(NCc2cnc3n2CCN(CC2CC2)CC3)ncn1.O=C(O)C(F)(F)F,3.56
14,COc1cccc(N2CCC(CNC(=O)CN3CSCC3=O)C2)c1 (stereo not drawn),-9.493
15,CCOCC(=O)N1C[C@@H]2CCN(c3cnccn3)C[C@@H]2C1.O=C(O)C(F)(F)F,110.3
16,CCNC(=O)CNS(=O)(=O)Cc1cc(-c2ccccc2)no1,-10.1
17,Cc1cc(-c2cnc(NC3CC3)nc2-c2ccco2)on1,84.65
18,O=C(CSc1ccc(F)c(F)c1)NS(=O)(=O)c1ccc2c(c1)OCCO2,-0.1688
19,CC(=O)N1CCNCC1c1cccc(C(=O)N(C)C)c1 (stereo not drawn),-10.2
20,O=C(NCC1=CCCCC1)C(c1cccnc1)N1CCCC1 (stereo not drawn),4.63
21,O=C(C1CC1)N1CC[C@H](c2nnc(Cc3c[nH]c4ccccc34)o2)C1,-9.274
22,O=C(O)c1cccc(CN2CCCC(Cc3ccn[nH]3)C2)c1 (stereo not drawn),127.8
23,CCCc1n[nH]c(C2CN(C(=O)CCCn3cccn3)CCO2)n1 (stereo not drawn),-7.162
